# Laboratory results published in the supplement of paper PMC10849652.
# The full data set covers some 8,800 targets. This sample favours those with a hit. About 0.5% of all pairs of compound and target were hits. Unmarked numbers belong to inactive results.
# Key:
# Test in all cases: log2 fold change, soluble protein after heating vs DMSO (PISA); higher = thermal stabilisation; K562 lysate, 10 uM; active = over 0.2 and 3.5 SD of the protein, either way, in both replicates (recomputed)
# erlotinib = compound: C#Cc1cccc(Nc2ncnc3cc(OCCOC)c(OCCOC)cc23)c1 [erlotinib]
# In short: (§1)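 Log-two fold change in thermal stability relative to solvent controls is reported from duplicates. For each sample, crude K562 extract from dounce-homogenised pellets in PBS pH 7.4 with 1 mM MgCl2, at 1 mg/mL protein, was treated with 10 μM compound for 30 min. Aliquots heated for 3 min across 48°C-58°C were pooled, brought to 0.5% NP-40 at 4°C and cleared at 21,000xg for 90 min. The supernatant was quantified by TMTpro 16plex LC-MS/MS with channel sums equalised.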
# [1] = compound: C/C(=N\NC(=O)C1=CC(=CC=C1)S(=O)(=O)N2CCOCC2)/C3=C(C=CC(=C3)Cl)O
# In short: as §1
# [2] = compound: C1=CC(=CC=C1C2=NC3=C(N2)C=C(C=C3)C(=O)N)OC4=CC=C(C=C4)Cl
# In short: as §1
# [3] = compound: C1=CC2=C(C=CC(=C2)/C=C\3/C(=O)NC(=NCC4=CC=CS4)S3)N=C1
# In short: as §1
# [4] = compound: C1=CC2=NC=CN=C2C=C1/C=C/3\C(=O)NC(=O)S3
# In short: as §1
# [5] = compound: C1=CC=C(C=C1)C2=NC(=C(N2)C3=CC=NC=C3)C4=CC(=C(C=C4)Cl)O
# In short: as §1
# [6] = compound: C1=CC=C2C(=C1)C3=NNC4=CC=CC(=C43)C2=O
# In short: as §1
# [7] = compound: C1CCN(C1)C(=O)NC2=CC=CC(=C2)NC3=NC=C(C(=N3)NCCC4=CN=CN4)Br
# In short: as §1
# [8] = compound: C1CN(CCC1(CC2=CC=C(C=C2)Cl)N)C3=NC=NC4=C3C=CN4
# In short: as §1
# IRAK-1-4 Inhibitor I = compound: C1COCCN1CCN2C3=CC=CC=C3N=C2NC(=O)C4=CC(=CC=C4)[N+](=O)[O-] [IRAK-1-4 Inhibitor I]
# In short: as §1
# ibrutinib = compound: C=CC(=O)N1CCC[C@@H](n2nc(-c3ccc(Oc4ccccc4)cc3)c3c(N)ncnc32)C1 [ibrutinib]
# In short: as §1
# [9] = compound: CC(=O)c1cnc2ccc(-c3cc(Cl)c(O)c(Cl)c3)nc2c1N[C@H]1CC[C@H](CN(C)C)CC1
# In short: as §1
# ralimetinib = compound: CC(C)(C)Cn1c(N)nc2ccc(-c3[nH]c(C(C)(C)C)nc3-c3ccc(F)cc3)nc21 [ralimetinib]
# In short: as §1
# [10] = compound: CC(C)(O)CC(=O)NCCn1ccc2ncnc(Nc3ccc(Oc4cccc(C(F)(F)F)c4)c(Cl)c3)c21
# In short: as §1
# [11] = compound: CC(C)C1=C2N=C(C=C(N2N=C1)NCC3=CC=CC=C3)NCCCCCCN
# In short: as §1
# [12] = compound: CC1=C(C(CC(=O)N1)C2=CC=C(C=C2)C(F)(F)F)C(=O)NC3=C(C=C4C(=C3)C=NN4)F
# In short: as §1
# [13] = compound: CC1=C(C2=C(C=C1)C(=O)C3=CC=CC=C3N2CCCN)C
# In short: as §1
# [14] = compound: CC1=C(C=C(C=C1)NC(=O)C2=CC(=CC=C2)C(C)(C)C#N)NC3=CC4=C(C=C3)N=CN(C4=O)C
# In short: as §1
# [15] = compound: CC1=C(C=C(C=C1)NC(=O)C2=CC(=CC=C2)N(C)C)NC(=O)C3=CC=C(C=C3)O
# In short: as §1
# [16] = compound: CC1=CC=C(C=C1)SC2=C3C=C(SC3=CN=C2)C(=O)N
# In short: as §1
# Chain of UniProt O96017 (O96017 whole entry, looked up): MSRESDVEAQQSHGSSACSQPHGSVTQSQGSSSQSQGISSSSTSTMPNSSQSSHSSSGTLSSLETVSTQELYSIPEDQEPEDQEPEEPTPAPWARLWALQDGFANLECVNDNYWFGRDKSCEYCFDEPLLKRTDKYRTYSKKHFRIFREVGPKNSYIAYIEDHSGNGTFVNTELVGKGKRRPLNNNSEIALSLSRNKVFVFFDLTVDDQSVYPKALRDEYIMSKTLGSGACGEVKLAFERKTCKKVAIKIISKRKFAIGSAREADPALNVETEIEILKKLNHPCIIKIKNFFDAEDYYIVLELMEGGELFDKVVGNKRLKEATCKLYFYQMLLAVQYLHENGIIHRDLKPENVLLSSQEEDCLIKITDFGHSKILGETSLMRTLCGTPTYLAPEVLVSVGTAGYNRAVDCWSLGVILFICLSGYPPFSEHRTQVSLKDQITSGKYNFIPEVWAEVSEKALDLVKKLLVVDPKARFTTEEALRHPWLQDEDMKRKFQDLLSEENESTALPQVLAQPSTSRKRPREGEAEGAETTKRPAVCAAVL
# Chain of UniProt P48730 (P48730 whole entry, looked up): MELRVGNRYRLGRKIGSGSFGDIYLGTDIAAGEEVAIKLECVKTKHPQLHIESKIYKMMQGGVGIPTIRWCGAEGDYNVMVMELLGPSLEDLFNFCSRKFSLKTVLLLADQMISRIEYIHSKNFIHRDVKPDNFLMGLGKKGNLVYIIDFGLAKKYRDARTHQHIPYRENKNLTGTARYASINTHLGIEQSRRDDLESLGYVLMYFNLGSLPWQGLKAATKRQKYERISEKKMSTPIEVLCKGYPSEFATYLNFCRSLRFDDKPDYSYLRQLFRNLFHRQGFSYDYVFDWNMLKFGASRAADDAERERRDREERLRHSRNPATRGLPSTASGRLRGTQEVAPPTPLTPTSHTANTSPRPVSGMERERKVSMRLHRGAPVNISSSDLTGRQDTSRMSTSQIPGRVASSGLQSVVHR
# Chain of UniProt Q9BSY9 (Q9BSY9 whole entry, looked up): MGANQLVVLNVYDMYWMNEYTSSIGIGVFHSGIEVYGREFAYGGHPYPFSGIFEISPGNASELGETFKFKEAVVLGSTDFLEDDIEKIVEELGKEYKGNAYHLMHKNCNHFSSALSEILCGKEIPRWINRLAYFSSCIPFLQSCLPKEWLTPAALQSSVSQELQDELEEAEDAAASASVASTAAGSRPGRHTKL
# Chain of UniProt P30622 (P30622 whole entry, looked up): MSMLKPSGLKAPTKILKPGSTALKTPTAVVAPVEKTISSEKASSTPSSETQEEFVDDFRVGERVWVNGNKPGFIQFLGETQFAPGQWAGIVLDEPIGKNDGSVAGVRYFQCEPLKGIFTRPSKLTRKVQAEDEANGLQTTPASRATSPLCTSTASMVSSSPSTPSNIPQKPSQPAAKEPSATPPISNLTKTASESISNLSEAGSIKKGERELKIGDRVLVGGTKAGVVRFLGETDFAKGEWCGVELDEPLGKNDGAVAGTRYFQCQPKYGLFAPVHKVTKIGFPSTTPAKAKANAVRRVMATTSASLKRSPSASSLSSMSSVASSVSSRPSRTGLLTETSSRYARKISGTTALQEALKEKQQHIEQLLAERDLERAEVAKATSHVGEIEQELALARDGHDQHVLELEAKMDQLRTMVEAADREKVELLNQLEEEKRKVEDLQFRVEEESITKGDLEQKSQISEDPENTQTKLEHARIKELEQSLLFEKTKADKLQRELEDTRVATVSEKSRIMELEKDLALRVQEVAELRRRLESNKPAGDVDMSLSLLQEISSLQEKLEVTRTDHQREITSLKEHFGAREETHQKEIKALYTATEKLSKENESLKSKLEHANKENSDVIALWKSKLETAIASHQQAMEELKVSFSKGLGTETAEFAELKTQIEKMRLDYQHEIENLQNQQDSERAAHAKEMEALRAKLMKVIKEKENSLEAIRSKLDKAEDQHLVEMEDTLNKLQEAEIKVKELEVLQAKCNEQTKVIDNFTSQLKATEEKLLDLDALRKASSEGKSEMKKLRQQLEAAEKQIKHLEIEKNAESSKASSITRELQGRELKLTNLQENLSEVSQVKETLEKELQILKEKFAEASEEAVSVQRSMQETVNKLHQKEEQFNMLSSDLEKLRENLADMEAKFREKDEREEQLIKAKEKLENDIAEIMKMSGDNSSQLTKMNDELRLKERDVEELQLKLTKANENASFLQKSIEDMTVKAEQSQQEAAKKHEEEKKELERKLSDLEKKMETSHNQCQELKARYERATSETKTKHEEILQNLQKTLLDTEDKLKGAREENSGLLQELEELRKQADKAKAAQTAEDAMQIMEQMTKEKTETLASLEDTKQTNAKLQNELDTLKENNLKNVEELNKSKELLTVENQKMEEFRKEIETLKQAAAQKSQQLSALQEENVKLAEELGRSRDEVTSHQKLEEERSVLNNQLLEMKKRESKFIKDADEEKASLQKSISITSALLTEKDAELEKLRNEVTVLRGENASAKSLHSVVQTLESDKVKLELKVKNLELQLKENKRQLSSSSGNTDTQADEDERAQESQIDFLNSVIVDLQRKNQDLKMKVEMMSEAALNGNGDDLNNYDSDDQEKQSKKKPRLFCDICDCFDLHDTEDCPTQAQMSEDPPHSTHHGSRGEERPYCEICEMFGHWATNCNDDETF
# Chain of UniProt Q9NYP3 (Q9NYP3 whole entry, looked up): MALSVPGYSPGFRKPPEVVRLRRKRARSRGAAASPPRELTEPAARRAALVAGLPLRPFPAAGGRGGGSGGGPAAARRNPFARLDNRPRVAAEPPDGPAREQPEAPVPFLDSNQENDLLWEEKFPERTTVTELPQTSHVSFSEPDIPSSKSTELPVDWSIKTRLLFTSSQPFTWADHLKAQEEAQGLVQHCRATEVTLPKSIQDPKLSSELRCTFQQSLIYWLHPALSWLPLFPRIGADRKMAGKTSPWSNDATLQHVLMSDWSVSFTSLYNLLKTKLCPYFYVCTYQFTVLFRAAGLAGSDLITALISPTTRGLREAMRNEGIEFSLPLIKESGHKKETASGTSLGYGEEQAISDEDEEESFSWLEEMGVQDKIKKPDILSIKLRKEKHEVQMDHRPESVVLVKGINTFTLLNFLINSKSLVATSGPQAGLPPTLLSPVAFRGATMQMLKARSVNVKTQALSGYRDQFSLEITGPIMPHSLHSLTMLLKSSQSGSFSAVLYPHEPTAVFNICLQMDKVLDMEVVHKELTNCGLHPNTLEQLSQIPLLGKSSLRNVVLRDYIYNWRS
# Chain of UniProt Q6UX07 (Q6UX07 whole entry, looked up): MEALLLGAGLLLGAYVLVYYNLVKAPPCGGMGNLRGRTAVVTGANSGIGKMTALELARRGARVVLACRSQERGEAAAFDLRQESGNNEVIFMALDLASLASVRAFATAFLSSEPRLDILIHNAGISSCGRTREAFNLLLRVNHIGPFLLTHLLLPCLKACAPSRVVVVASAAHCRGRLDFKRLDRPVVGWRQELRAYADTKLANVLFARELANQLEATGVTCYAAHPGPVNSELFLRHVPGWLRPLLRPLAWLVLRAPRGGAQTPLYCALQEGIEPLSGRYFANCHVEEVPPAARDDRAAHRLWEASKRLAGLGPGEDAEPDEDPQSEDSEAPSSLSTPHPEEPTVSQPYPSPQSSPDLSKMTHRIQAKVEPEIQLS
# Chain of UniProt Q9Y600 (Q9Y600 whole entry, looked up): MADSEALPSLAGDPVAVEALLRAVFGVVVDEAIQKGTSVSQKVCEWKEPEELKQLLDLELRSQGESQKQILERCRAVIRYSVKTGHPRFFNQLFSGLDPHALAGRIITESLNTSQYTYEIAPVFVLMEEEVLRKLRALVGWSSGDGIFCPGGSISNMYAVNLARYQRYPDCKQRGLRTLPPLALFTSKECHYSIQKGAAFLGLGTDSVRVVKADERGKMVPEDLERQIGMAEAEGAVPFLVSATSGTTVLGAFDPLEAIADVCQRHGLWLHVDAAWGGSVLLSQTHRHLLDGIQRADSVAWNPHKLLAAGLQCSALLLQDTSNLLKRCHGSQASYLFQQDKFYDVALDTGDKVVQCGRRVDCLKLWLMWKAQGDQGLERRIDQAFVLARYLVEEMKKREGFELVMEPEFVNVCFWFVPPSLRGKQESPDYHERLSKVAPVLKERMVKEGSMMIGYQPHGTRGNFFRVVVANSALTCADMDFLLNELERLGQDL
# Chain of UniProt Q08345 (Q08345 whole entry, looked up): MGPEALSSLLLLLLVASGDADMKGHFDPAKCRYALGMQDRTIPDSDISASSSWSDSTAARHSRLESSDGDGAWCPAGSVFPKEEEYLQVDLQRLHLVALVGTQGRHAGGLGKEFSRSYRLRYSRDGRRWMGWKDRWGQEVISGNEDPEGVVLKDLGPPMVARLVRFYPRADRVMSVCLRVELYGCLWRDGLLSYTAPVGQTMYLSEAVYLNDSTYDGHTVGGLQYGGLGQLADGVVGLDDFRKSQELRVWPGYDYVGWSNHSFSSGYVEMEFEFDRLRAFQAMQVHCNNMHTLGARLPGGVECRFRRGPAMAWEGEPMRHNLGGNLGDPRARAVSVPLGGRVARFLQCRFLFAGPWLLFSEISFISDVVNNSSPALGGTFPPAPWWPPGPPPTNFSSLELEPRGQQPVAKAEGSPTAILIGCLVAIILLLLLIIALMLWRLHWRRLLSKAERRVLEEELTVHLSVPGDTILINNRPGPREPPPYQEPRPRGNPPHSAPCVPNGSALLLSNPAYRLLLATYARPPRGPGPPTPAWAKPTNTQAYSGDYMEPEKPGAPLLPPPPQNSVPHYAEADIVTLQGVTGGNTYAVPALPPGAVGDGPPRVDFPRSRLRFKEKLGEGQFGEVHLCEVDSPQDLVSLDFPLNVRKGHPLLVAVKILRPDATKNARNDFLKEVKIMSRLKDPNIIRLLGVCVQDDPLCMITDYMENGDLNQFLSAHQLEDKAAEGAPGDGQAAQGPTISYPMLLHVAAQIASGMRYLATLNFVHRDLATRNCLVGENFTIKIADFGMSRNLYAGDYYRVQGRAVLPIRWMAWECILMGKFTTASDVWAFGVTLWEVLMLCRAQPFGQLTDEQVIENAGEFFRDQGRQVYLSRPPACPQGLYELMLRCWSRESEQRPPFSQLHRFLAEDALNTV
Target,log2 fold change (erlotinib),log2 fold change [1],log2 fold change [2],log2 fold change [3],log2 fold change [4],log2 fold change [5],log2 fold change [6],log2 fold change [7],log2 fold change [8],log2 fold change (IRAK-1-4 Inhibitor I),log2 fold change (ibrutinib),log2 fold change [9],log2 fold change (ralimetinib),log2 fold change [10],log2 fold change [11],log2 fold change [12],log2 fold change [13],log2 fold change [14],log2 fold change [15],log2 fold change [16]
CSNK1A1 (UniProt P48729),-0.027,-0.106,0.093,0.028,0.013,0.217,0.406 (active),-0.082,-0.032,-0.038,-0.098,0.148,0.088,-0.002,-0.035,-0.019,-0.002,-0.029,0,0.003
COG3 (UniProt Q96JB2),0.045,0.053,-0.037,-0.049,-0.008,-0.022,-0.056,-0.02,-0.01,0.012,0.026,-0.008,0.052,-0.042,-0.04,0.006,-0.019,0.02,0.044,0.02
DDR1 isoform 5 (UniProt Q08345),,,,,0.044,0.04,,-0.011,-0.016,0.097,0,,0.205,0.021,,-0.117,-0.099,0.38,0.117,
DHRS13 (UniProt Q6UX07),0.227,,-0.074,,-0.142,0.133,,,,-0.162,-0.106,-0.003,0.094,-0.111,-0.073,0.082,-0.292,0.03,-0.009,0.111
DALRD3 (UniProt Q5D0E6),0.034,0.152,0.05,-0.413,,,0.021,0.031,-0.068,,,0.028,,,-0.024,,,,,0.037
CSNK1A1 isoform 3 (UniProt P48729),,,,,,-0.006,,,,0.088,,,0.13,0.253,,,-0.061,,0.143,
CSNK1D (UniProt P48730),,-0.32,,-0.06,0.039,0.124,0.415 (active),-0.031,0.013,-0.048,-0.086,0.494 (active),-0.038,-0.112,,0.245,-0.151,-0.001,-0.143,0.179
CHMP4A (UniProt H0YIN6),,,,,0.06,-0.055,,,,0.142,-0.077,-0.203,-0.253,-0.354,,,-0.055,0.33,0.15,-0.159
CHEK2 (UniProt O96017),-0.042,-0.006,,0.05,0.053,0.018,0.148,0.11,-0.035,-0.031,0.04,-0.043,-0.011,0.081,0.211,0.013,-0.002,-0.041,0.073,0.013
DAZAP1 (UniProt K7EQ02),,,,,,,,,,,,,,,,0.033,,,,
COL6A3 (UniProt P12111),-0.101,,0.14,,-0.232,-0.108,,,,-0.071,-0.087,,0.174,-0.132,0.047,-0.066,-0.099,-0.021,-0.54 (active),
DLGAP5 isoform 3 (UniProt Q15398),,,,,-0.009,,,,,,-0.076,,,,,,0.233,,,
CRLS1 (UniProt Q9UJA2),0.074,,-0.085,,0.087,0.056,,,,-0.021,-0.023,-0.008,0.079,-0.027,-0.102,-0.049,,0.066,0.058,0.048
DNM2 isoform 4 (UniProt P50570),0.099,,0.107,,,0.072,,-0.11,-0.011,0.133,,-0.018,0.011,-0.027,-0.143,-0.07,0.075,-0.08,0.047,0.058
DESI2 (UniProt Q9BSY9),,0.195,,-0.043,,,0.119,0.002,0.067,,,,,,,,,,,
CLASP1 isoform 4 (UniProt Q7Z460),0.199,-0.041,0.04,-0.262,,,-0.029,,,,,,,,-0.124,-0.226,,,,
CXCL14 (UniProt O95715),,0.119,,-0.094,-0.09,,-0.268,-0.444,0.119,,-0.012,,,,,,,,,
CLASP2 (UniProt O75122),,-0.114,,0.12,-0.225,-0.044,-0.059,0,0.023,-0.017,,-0.048,0.075,0.069,,0.044,,-0.098,0.001,-0.028
CPLX1 (UniProt O14810),,-0.059,,0.062,,0.012,0.114,0.012,-0.048,0.027,,-0.071,0.079,-0.139,,,0.874 (active),,0.037,0.119
CSDE1 isoform 3 (UniProt O75534),,,,,0.13,0.027,,,,-0.011,0.051,-0.331,0.047,0.019,,-0.112,,-0.009,-0.137,0.031
CYP4V2 (UniProt Q6ZWL3),-0.07,,0.014,,0.126,0.099,,,,0.074,0.157,0.129,0.058,-0.095,-0.004,,-0.022,0.02,0.015,0.015
CSAD isoform 3 (UniProt Q9Y600),-0.02,,0.064,,-0.115,0.044,,,,-0.02,-0.224,,-0.019,-0.048,0.041,,,-0.027,-0.033,
COL12A1 (UniProt Q99715),-0.016,-0.009,0.01,-0.008,,,-0.053,0.059,0.065,,,0.72,,,0.024,,-0.224,1.57 (active),,0.005
CIC (UniProt I3L1Q4),,,,,-0.03,,,,,,0.005,,,,,,,,,
CLIP1 isoform 2 (UniProt P30622),-0.067,,0.056,,-0.082,-0.055,,0.023,0.023,0.026,,0.05,-0.002,-0.04,-0.054,0.017,-0.025,0.053,0.021,-0.088
"CSNK2A1, A0A2R8Y4D6",,,,,,,,,,,,0.172,,,,,,,,-0.292
DONSON (UniProt Q9NYP3),0,,0.051,,0.014,0.06,,,,-0.021,0.059,0.002,-0.033,0.074,-0.022,-0.071,-0.037,0.062,-0.096,-0.013
